Structures are written as SMILES. The whole screen tested about 310,000 compounds, of which about 14,000 (4.5%) showed an effect of 50% or more. Effects have a minus sign here. Shown is part of a subset that was picked to be rich in strong results.
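Note: peak tail current of the secondary pulse compared with the same well before compound.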

The target of this test is human ether-à-go-go-related gene (hERG) potassium channel (human, UniProt Q12809). Description: primary screen, population patch clamp on CHO cells stably expressing hERG; higher = less effect of the substance.
Sequence of human ether-à-go-go-related gene (hERG) potassium channel (Q12809 whole entry, looked up): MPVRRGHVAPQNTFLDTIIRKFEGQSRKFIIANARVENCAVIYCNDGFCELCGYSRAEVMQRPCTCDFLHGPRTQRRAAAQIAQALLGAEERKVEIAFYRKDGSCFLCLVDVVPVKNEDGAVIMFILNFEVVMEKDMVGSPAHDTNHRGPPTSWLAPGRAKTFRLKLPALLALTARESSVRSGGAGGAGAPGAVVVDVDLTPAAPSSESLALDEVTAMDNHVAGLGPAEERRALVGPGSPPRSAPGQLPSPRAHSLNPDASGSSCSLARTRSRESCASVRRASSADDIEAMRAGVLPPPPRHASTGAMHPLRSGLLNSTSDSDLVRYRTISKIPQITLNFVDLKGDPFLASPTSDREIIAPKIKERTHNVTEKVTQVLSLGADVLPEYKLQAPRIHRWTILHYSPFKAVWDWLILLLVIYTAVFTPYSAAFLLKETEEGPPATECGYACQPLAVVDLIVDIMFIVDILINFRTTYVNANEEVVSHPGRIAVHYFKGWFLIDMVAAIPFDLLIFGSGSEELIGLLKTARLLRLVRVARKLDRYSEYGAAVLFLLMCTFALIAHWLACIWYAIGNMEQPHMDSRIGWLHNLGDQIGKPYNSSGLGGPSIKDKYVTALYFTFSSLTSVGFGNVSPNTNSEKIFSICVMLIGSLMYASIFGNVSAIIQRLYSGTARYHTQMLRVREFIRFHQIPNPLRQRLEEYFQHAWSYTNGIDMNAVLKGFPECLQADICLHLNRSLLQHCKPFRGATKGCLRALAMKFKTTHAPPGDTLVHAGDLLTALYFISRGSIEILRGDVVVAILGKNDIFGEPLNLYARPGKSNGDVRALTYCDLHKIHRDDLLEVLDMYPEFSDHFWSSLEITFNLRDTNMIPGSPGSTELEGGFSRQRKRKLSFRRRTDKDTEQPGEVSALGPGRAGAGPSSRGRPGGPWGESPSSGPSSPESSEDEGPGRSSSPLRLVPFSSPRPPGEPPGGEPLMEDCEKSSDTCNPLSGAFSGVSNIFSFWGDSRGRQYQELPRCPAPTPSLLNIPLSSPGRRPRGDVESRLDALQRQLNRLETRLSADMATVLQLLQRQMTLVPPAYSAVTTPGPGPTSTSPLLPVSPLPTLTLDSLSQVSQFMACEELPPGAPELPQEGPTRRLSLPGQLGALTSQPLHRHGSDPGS
Take `Cc1ccc(S(=O)(=O)/N=C2/C=C(C3C(=O)CC(C)(C)CC3=O)C(=O)c3ccccc32)cc1`: the “hERG current change (%, negative = inhibition) at 10uM” value is 0.322%.

Take `CC(C)(C)NC(=O)c1cc(-c2ccccc2)n[nH]1`: the “hERG current change (%, negative = inhibition) at 10uM” value amounted to 11.5%.

As to `COc1ccc(NC(=O)CN2CCN(CC(=O)Nc3ccc(F)cc3)CC2)cc1Cl`, the “hERG current change (%, negative = inhibition) at 10uM” value is on record as -80.5%.

Regarding `Cc1cc(OC(C)C(=O)N[C@H](C(=O)O)c2ccccc2)c2c3c(c(=O)oc2c1)CCC3` (some centres unmarked), the “hERG current change (%, negative = inhibition) at 10uM” value was found to be -3.23%.

In the case of `COc1ccc2cc(CN(CCc3ccccc3)Cc3nnnn3CC3CCCO3)c(=O)[nH]c2c1` (centres unmarked), the “hERG current change (%, negative = inhibition) at 10uM” value is reported as -31.3%.

Regarding `CC1CCN(C(c2cc3cc4c(cc3[nH]c2=O)OCO4)c2nnnn2CC2CCCO2)CC1` (centres unmarked), the “hERG current change (%, negative = inhibition) at 10uM” value was found to be -3.99%.

Regarding `Cc1ccc(NC(=O)CNC(=O)c2ccco2)nc1`, the “hERG current change (%, negative = inhibition) at 10uM” value came to 17.3%.

Take `O=C(O)CC1OCC=C2CN3CCC45C6=CC(=O)C(=O)C([N+](=O)[O-])=C6NC4C1C2CC35` (centres unmarked): the “hERG current change (%, negative = inhibition) at 10uM” value is 10.1%.

On to `Cc1ccc(C(=O)NCC(c2ccco2)N2CCc3ccccc32)cc1` (centres unmarked), for which the “hERG current change (%, negative = inhibition) at 10uM” value came to -13%.

On to `COc1ccccc1CC(=O)Nc1cccc(F)c1`, for which the “hERG current change (%, negative = inhibition) at 10uM” value turned out to be 12.2%.

For the compound `N#CCCn1cc(/C=N/NC(N)=S)c(-c2ccccc2)n1`, the “hERG current change (%, negative = inhibition) at 10uM” value is given as -28%.

Turning to `CC(C)(C)OC(=O)NCCCCCNC(=O)c1[nH]cnc1C(=O)Nc1ccc(Cl)cc1`, the “hERG current change (%, negative = inhibition) at 10uM” value is -6.26%.

For `CC(NC(=O)CCC(=O)NCc1ccc(F)cc1)c1ccccc1` (centres unmarked), the “hERG current change (%, negative = inhibition) at 10uM” value is 13.3%.

As for `CC1(C)CC(CC(=O)NNc2nc(-c3ccccc3)cs2)C(=O)O1` (centres unmarked), the “hERG current change (%, negative = inhibition) at 10uM” value is on record as -2.28%.

Take `CC1CC(C)CN(C(=O)c2ccc3nc[nH]c3c2)C1` (centres unmarked): the “hERG current change (%, negative = inhibition) at 10uM” value is 4.05%.

As to `Cc1cc(C)nc(NS(=O)(=O)c2ccc(NC(=O)c3ccc4c(c3)OCO4)cc2)n1`, the “hERG current change (%, negative = inhibition) at 10uM” value came to -0.197%.

As to `N#C/C(=C\c1ccc(F)cc1F)S(=O)(=O)c1ccccn1`, the “hERG current change (%, negative = inhibition) at 10uM” value is given as 6.77%.

`Cc1cccn2c(=O)c3cc(C(=O)NCCN4CCOCC4)c(=N)n(Cc4ccc(F)cc4)c3nc12`: the “hERG current change (%, negative = inhibition) at 10uM” value was -72.9%.

Consider `Fc1ccccc1-c1nnc2c3ccccc3nc(N3CCOCC3)n12`, for which the “hERG current change (%, negative = inhibition) at 10uM” value is recorded as -9.92%.

In the case of `Cc1ccc(S(=O)(=O)N2CCN(C(=O)COc3ccc(C)nc3[N+](=O)[O-])CC2)c(C)c1`, the “hERG current change (%, negative = inhibition) at 10uM” value is -61%.

As for `Cc1ccc(S(=O)(=O)N2CCC(=O)N(C(COCc3cccc(Cl)c3)C(C)C)CC2)cc1` (centres unmarked), the “hERG current change (%, negative = inhibition) at 10uM” value is on record as -35.2%.

As to `COc1cccc(NC(=O)c2ccc(S(=O)(=O)NCc3cccnc3)cc2)c1`, the “hERG current change (%, negative = inhibition) at 10uM” value stood at -0.62%.

In the case of `C=CCNC(=O)c1ccc(CN2CCC(Cc3ccccc3)CC2)cc1`, the “hERG current change (%, negative = inhibition) at 10uM” value is -66.8%.

As for `CCOC(=O)c1c(Nc2ccccc2)sc(/C=C2\C=Nc3ccccc32)c1O`, the “hERG current change (%, negative = inhibition) at 10uM” value is 0.585%.

For the compound `COc1ccccc1NC(=O)CN1CCN(CC(=O)Nc2ccc(C)c(F)c2)CC1`, the “hERG current change (%, negative = inhibition) at 10uM” value was -70%.

In the case of `O=C(CCCc1ccccc1)N1CCN(C2CCCCC2)CC1`, the “hERG current change (%, negative = inhibition) at 10uM” value is listed as -70.8%.

For `O=C(CSc1ncccn1)NCc1ccc2c(c1)OCO2`, the “hERG current change (%, negative = inhibition) at 10uM” value is 11.9%.

As to `CCOc1ccc(-c2cc(C(=O)NCCCn3ccnc3)c3ccccc3n2)cc1`, the “hERG current change (%, negative = inhibition) at 10uM” value came to -16%.

Consider `O=C1CCN(CCc2ccccc2)CCN1[C@H](CSc1ccccc1)c1ccccc1`, for which the “hERG current change (%, negative = inhibition) at 10uM” value is -78.7%.

Turning to `O=C1CSc2ccccc2N1Cc1ccc(F)cc1`, the “hERG current change (%, negative = inhibition) at 10uM” value is recorded as -38.4%.

On to `CC(=O)N1c2c(cc(Br)cc2S(=O)(=O)NCc2ccccc2)CC1C` (centres unmarked), for which the “hERG current change (%, negative = inhibition) at 10uM” value is reported as -35.5%.

For the compound `CC(NC(=O)c1ccc(CS(C)(=O)=O)cc1)c1cccc2ccccc12` (centres unmarked), the “hERG current change (%, negative = inhibition) at 10uM” value was determined as 10.1%.

`CCc1cc(C(=O)N2CCCC(CCC(=O)N3CCN(c4ccccn4)CC3)C2)no1` (centres unmarked): the “hERG current change (%, negative = inhibition) at 10uM” value is -17.4%.

For `O=C(COc1ccc(-n2ccnc2)cc1)Nc1cccc(Cl)c1`, the “hERG current change (%, negative = inhibition) at 10uM” value turned out to be -38.9%.

Regarding `CCOC(=O)N1CCN(C(=O)c2cc(-c3ccc(F)cc3)[nH]c2C)CC1`, the “hERG current change (%, negative = inhibition) at 10uM” value is recorded as -72.3%.

Regarding `CCOC(=O)c1cc2sc(C)cc2n1CC(=O)N1CCOCC1`, the “hERG current change (%, negative = inhibition) at 10uM” value is 7.06%.

For the compound `Cc1ccc(/C=C/C(=O)Nc2ccc([N+](=O)[O-])cc2)o1`, the “hERG current change (%, negative = inhibition) at 10uM” value stood at -1.05%.

As for `COc1ccc(-c2cc(C(=O)NCc3cn(C)nc3C)c3ccccc3n2)cc1OC`, the “hERG current change (%, negative = inhibition) at 10uM” value is 2.61%.

Regarding `COC(=O)c1ccc(/C=C(/NC(=O)c2ccccc2)C(=O)N2CCOCC2)cc1`, the “hERG current change (%, negative = inhibition) at 10uM” value is reported as -9.15%.

On to `CCOc1ccc(N2C(=O)CC(N3CCc4ccccc43)C2=O)cc1` (centres unmarked), for which the “hERG current change (%, negative = inhibition) at 10uM” value is on record as -3.24%.

Consider `N#CCCn1cc(C(=O)Nc2ccccc2Br)c(-c2ccc([N+](=O)[O-])cc2)n1`, for which the “hERG current change (%, negative = inhibition) at 10uM” value is on record as -46.9%.

As to `O=C(c1ccc2c(c1)OCO2)C1CCCN(Cc2ccc(OC(F)F)cc2)C1` (centres unmarked), the “hERG current change (%, negative = inhibition) at 10uM” value is -85.7%.

For `CC(=O)NC1=NN(C(C)=O)C(C)(CS(=O)(=O)c2ccc3ccccc3c2)S1` (centres unmarked), the “hERG current change (%, negative = inhibition) at 10uM” value is -0.325%.

Consider `CCc1c(C)nc2ncnn2c1N1CCCC(C(=O)Nc2ccc(NC(C)=O)cc2)C1` (centres unmarked), for which the “hERG current change (%, negative = inhibition) at 10uM” value is given as 14.2%.

In the case of `CN1CCN(c2ccc([N+](=O)[O-])cc2C(=O)c2ccc(Br)cc2)CC1`, the “hERG current change (%, negative = inhibition) at 10uM” value is given as -69.5%.

Take `CCN(CC)CCNC(=O)c1cc2c(-c3ccc(Cl)cc3)nn(C)c2s1`: the “hERG current change (%, negative = inhibition) at 10uM” value is on record as -69.6%.

Take `CCOc1ccc(S(=O)(=O)NCc2cccnc2)cc1`: the “hERG current change (%, negative = inhibition) at 10uM” value is reported as 15.5%.

`O=[N+]([O-])c1ccc(N2CCN(c3ccc(O)cc3)CC2)c(Cl)c1`: the “hERG current change (%, negative = inhibition) at 10uM” value is listed as -3.4%.

For `Nc1c(C(=O)NCCN2CCOCC2)c2nc3ccccc3nc2n1-c1ccc2c(c1)OCO2`, the “hERG current change (%, negative = inhibition) at 10uM” value is reported as -33.5%.

In the case of `Cn1nccc1C(=O)N(CCN1CCCCC1)CC1CCCN(C2CCCC2)C1` (centres unmarked), the “hERG current change (%, negative = inhibition) at 10uM” value amounted to -2.29%.

As to `Cn1c(N)c(C(=O)COC(=O)CSc2ccc3ccccc3c2)c(=O)n(C)c1=O`, the “hERG current change (%, negative = inhibition) at 10uM” value was -1.77%.

Turning to `CCCCNC(=O)Cn1cnc2ccc(S(=O)(=O)N3CCC(C)CC3)cc2c1=O`, the “hERG current change (%, negative = inhibition) at 10uM” value was 2.68%.

For `COc1ccc(NC(=O)CSc2nnc(CNC(=O)COc3ccc(Cl)cc3)o2)c(OC)c1`, the “hERG current change (%, negative = inhibition) at 10uM” value was -12.9%.

Source of the values: PMC4336329 (PLoS ONE, 2015).
